Active and inactive are the calls of the source. Cut-off read from the data, not from the text of the source: active = inhibition above about 30%; inactive = the rest.
system: transactivating tegument protein VP16 (Human herpesvirus 1), Gal4-VP16 luciferase reporter; assay: VP16 transactivation inhibitors, counter-screen for SRC3 inhibitor project, cell-based, luminescence, high throughput (AID 588794); settings: mammalian cells, VP16-driven luciferase reporter luminescence; at 3.6 µM; hits give high values

Row | SMILES | inhibition
1 | Cc1ccc(N=Nc2ccc3ccccc3c2O)cc1 | 17.5% (inactive)
2 | CC(=O)/C=C/c1ccc2ccccc2n1 | 18.8% (inactive)
3 | Cc1cccc(NNC(=O)C(=O)NNc2cccc(C)c2)c1 | 24.3% (inactive)
4 | O=C(N/N=C\c1cc(Br)ccc1O)c1ccc(S(=O)(=O)N2CCCCC2)cc1 | 74.8% (active)
5 | Cc1ccc2c(c1)/C(=C/c1ccc(F)cc1)C(=O)N2 | -3.06% (inactive)
6 | CCC(=O)NC(c1cccs1)c1ccc2cccnc2c1O (stereo not given) | 25.9% (inactive)
7 | O=C(N/N=C/c1ccc(O)cc1O)c1ccc(NC(=O)C2CCCCC2)cc1 | 10.4% (inactive)
8 | c1ccc(-n2nnnc2NCCCN2CCOCC2)cc1 | -8.35% (inactive)
9 | COc1ccccc1NS(=O)(=O)c1cc(NC(=O)c2[nH]c(C)c(C(C)=O)c2C)ccc1N1CCOCC1 | -14.8% (inactive)
10 | Cc1nnsc1-c1onc(C)c1C(=O)Nc1cc(Cl)cc(Cl)c1 | 13.8% (inactive)
